An excerpt weighted towards active compounds, which were near 20% of everything screened.
HCMV inh = inhibitors of human cytomegalovirus; activity change, negative = inhibition, % at 57.5 µM; HFF cells, HCMV-luciferase reporter, 72 h; stronger effect = lower value; 410,000 tested, 4.5% active; AID 1259415; in the data active means activity change below about -60%; inconclusive means no clear call, values can overlap the other calls; inactive means above about -39%; further: on the % scale 0 is the no-effect control and ±100 the full control effect
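After 16 h attachment at 37C, HFF cells received test compound and HCMV-luciferase (1 PFU/cell); reporter luminescence read 72 h later, data normalized against buffer-only and known inhibitor Salinomycin.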
Shiga inhibitor = Shiga toxin inhibition; inhibition, % at 38.7 µM; Vero cells, Shiga toxin protein synthesis inhibition reporter; AID 2315; 290,000 tested, 9.2% active; in the data active means inhibition mostly above about 28%, no sharp cut-off; inactive means mostly below about 43%; further: 0% is about no effect
Cycloheximide cs = affects cycloheximide protein synthesis inhibition readout, counter-screen; cell reporter, cycloheximide protein synthesis inhibition counterscreen; max response, %; 300,000 tested, 12% active; AID 2314; in the data active means max response mostly above about 13%, no sharp cut-off; inactive means mostly below about 14%; further: read at 38.3 µM for the half of the compounds with a filed dose; 0% is about no effect
Pf growth 96h = inhibits malaria parasite growth, 96 h. P. falciparum luciferase reporter growth, 96 h. Potency, µM (series often up to 28.7 µM), inactives show at the top dose activity change, negative = inhibition, usual class: inhibitors. 320,000 tested, 6.9% active; further: potency means the concentration at half of the fitted maximal effect; on the % scale 0 is the no-effect control and ±100 the full control effect
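96 h incubation, 37 C, 5% CO2, of luciferase-reporter P. falciparum-infected RBCs (2% hematocrit, 0.05% parasitemia final) with test compounds; endpoint luminescence.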
Pf growth 48h = inhibits P. falciparum growth in the first generation, 48 h | P. falciparum luciferase growth in erythrocytes, 48 h | Potency, µM (doses to about 28.7 µM), inactives show top-dose activity change, negative = inhibition, hits mostly inhibitors | 310,000 tested, 5.9% active; further: potency means the concentration at half of the fitted maximal effect; on the % scale 0 is the no-effect control and ±100 the full control effect
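Luciferase-expressing parasites in RBCs, 2% Hct / 0.1% parasitemia final; RPMI 1640 + 0.5% Albumax; 37 C, 5% CO2, one generation; luminescence read-out, lower signal = inhibition.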
Starred values were filed as active, the others as inactive; ? = inconclusive; / = no result shown. Unless noted, the call rests on the fitted dose curve; in most records, active means well fitted inhibition curve with a large enough effect; inconclusive means small, poorly fitted or top-dose-only effect, or another doubt; inactive means no such curve, though single readings can be large or run the other way.

SMILES	HCMV inh	Shiga inhibitor	Cycloheximide cs	Pf growth 96h	Pf growth 48h
O=C(CCc1ccccc1)N1CCc2c([nH]c3ccccc23)C1c1ccc(F)cc1 (centres undefined)	-90*	/	/	/	/
Cc1noc(C)c1-c1ccc2ncnc(NCC3CCN(C)CC3)c2c1	/	21	28	/	/
Oc1ccc(C[C@H]2CNC(=S)N2CC2CCCN2C[C@H](Cc2ccccc2)N2C[C@H](Cc3ccc(O)cc3)N(CC3CCCCCC3)C2=S)cc1 (some centres undefined)	-63*	/	/	/	/
COc1ccccc1-n1c(CCC(=O)O)ccc1-c1ccccc1	-15	36*	32*	2%	1%
Oc1c(C(Nc2ccccn2)c2cccnc2)cc(Cl)c2cccnc12 (centres undefined)	2	17	-2	90%	4.7µM*
Clc1ccc(-c2noc(-c3cccnc3N3CCN(c4ccccc4)CC3)n2)cc1	6	/	/	/	/
CN1CCN(C(=O)c2ccc3c(c2)N(Cc2cccc(Cl)c2)C(=O)c2ccccc2S3=O)CC1 (centres undefined)	-3	/	/	/	/
COCc1cc(Sc2ccc(OC)cc2)nc(-c2ccccc2)n1	12	-8	5	?	?
O=C(CCN1C(=O)/C(=C\c2ccccc2)SC1=S)NNC(=O)c1cccnc1	-62*	8	2	-47%	14%
COc1ccccc1NS(=O)(=O)c1cc(NC(=O)c2cc(=O)[nH]c3ccccc23)ccc1N1CCOCC1	22	-5	-4	?	10µM*
C=CCn1c(SCC(=O)Nc2cccc3ccccc23)nnc1-c1cnccn1	14	-9	-5	?	?
N#Cc1nc(-c2ccc(COc3ccc(Cl)cc3)o2)oc1N1CCC(C(N)=O)CC1	-65*	/	/	/	/
O=C(COC(=O)c1c(Cl)cccc1Cl)Nc1ccccc1Br	2	18	26*	?	?
CC(=O)Nc1nc(-c2cccc3ccccc23)cs1	137	15	15*	88%	6%
COc1ccccc1N1CCN(CCCNC(=O)c2nnc(Cc3c(F)cccc3Cl)o2)CC1	-6	/	/	/	/
Cn1c(SCc2ccc(F)cc2)nnc1-c1cnccn1	-33	61*	20*	20%	24%
Cc1ccc(CN2CC(C(=O)Nc3ccc(S(=O)(=O)N4CCCCC4)cc3)CC2=O)cc1 (centres undefined)	-68*	/	/	/	/
COc1ccc(C(NC(=O)c2cccnc2)c2cc(Cl)c3cccnc3c2O)cc1OC (centres undefined)	-97*	-10	-2	0%	?
COc1ccccc1Cc1c(C(C)(C)C)nc2cc(C)c(Br)c(C)n12	44	/	/	/	/
CCOC(=O)Cn1nnc(-c2ccc(S(C)(=O)=O)cc2)n1	-11	-26	-5	-2%	22%
Cc1ccc(NC(=O)COc2ccccc2C(=O)Nc2ccccc2)cc1Cl	19	7	0	-95%	?
O=C(Nc1ccccc1O)c1ccc(C(=O)c2ccccc2)o1	81	35*	27*	?	8.3µM*
Cc1oc(-c2ccc(Cl)cc2)nc1CN1CCC(C(=O)NCCCN2CCOCC2)CC1	96	2	0	?	?
CC1(C)C(C=C(Cl)Cl)C1C(=O)N(Cc1ccccc1Cl)C1CCS(=O)(=O)C1 (centres undefined)	-4	9	1	?	?
Cc1ccc2c(n1)sc1c(-c3ccc(Br)cc3)c(C#N)c(N)nc12	?	-15	-2	-5%	-6%
CCN(CC)c1ccc(NC(=O)c2cnccn2)cc1S(=O)(=O)Nc1ccc(OC)cc1	-32	-2	-1	?	?
C=CCn1c(=O)c2ccccc2n2c(SCC(=O)O)nnc12	6	-13	-8	19%	26%
O=C(c1cc(COc2ccc3c(c2)CCCC3)on1)N1CCCC1	36	51*	47*	4%	24%
CCC(C(=O)NCCC(C)C)N(C(=O)Cn1nnc(-c2ccc(C)cc2)n1)c1cccc(O)c1 (centres undefined)	-27	/	/	/	/
O=C(/C=C/c1cn(CC(O)CN2CCOCC2)c2ccccc12)c1cccs1 (centres undefined)	/	64	19	?	6.6µM*
